Experimental data reported in PubChem BioAssay AID588849 (Broad Institute, 2011).
Results with a measured potency or affinity are listed apart. Calls of active or inactive are those of the source. How the calls were made is not given here.

Target: CAAX prenyl protease 2 (Homo sapiens) (UniProt Q9Y256)
Experiment: inhibition of Ras-converting CAAX protease Rce1 – biochemical, yeast membranes, quenched-peptide fluorescence, cherry-pick, dose response (AID 588849)

Chain of CAAX prenyl protease 2 (Homo sapiens) (Q9Y256 whole entry, looked up): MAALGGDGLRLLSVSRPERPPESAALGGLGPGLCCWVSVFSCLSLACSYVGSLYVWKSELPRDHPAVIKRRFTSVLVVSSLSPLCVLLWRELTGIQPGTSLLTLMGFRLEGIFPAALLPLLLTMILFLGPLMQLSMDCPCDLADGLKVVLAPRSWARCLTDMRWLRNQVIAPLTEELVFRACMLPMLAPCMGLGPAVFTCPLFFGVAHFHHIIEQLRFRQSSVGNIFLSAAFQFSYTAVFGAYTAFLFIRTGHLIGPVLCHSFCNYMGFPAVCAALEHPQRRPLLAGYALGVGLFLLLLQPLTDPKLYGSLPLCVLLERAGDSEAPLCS

For `CCCCCCCCCCOC(=O)Cn1c(COc2ccc(C)cc2)[n+](C)c2ccccc21`, the outcome was “inactive”.
With `C[C@@]12CCC=C[C@H]1[C@H](c1ccc(/C=C/c3ccccc3)cc1F)N(Cc1ccccc1)C2=O` the outcome was “inactive”.
For `O=C(c1cn(-c2ccccc2)nc1-c1cccs1)N1CCN(c2ccccc2)CC1`, the outcome was “inactive”.
With `c1ccc(-n2cnnc2SCc2cn3cccnc3n2)cc1` the outcome was “inactive”.
`COC(=O)C1CCCN1S(=O)(=O)c1ccc2ccccc2c1` (centres undefined) was tested, and the outcome was “inactive”.
`COc1ccc(Cl)cc1C(=O)Nc1ccc2c(c1)OCO2` was tested, and the outcome was “inactive”.
`O=C(O)c1ccc2cccc(Cl)c2c1O` was tested, and the outcome was “inactive”.
For `Nc1nonc1-n1nnc(C(=O)N/N=C/c2ccoc2)c1CSc1ccccc1`, the outcome was “inactive”.
With `Cc1ccc(C(=O)N/C(=C/c2ccco2)C(=O)Nc2cccc(C(=O)O)c2)cc1` the outcome was “inactive”.
With `Cc1ccc2c(C)c(C(=O)N(Cc3ccc(F)cc3)C3CCS(=O)(=O)C3)oc2c1` (centres undefined) the outcome was “inactive”.
`Nc1nnc(-c2ccncc2)s1` was tested, and the outcome was “inactive”.
In the case of `CCn1cc(C(=O)NCCO)c(=O)c2cc(F)c(N3CCN(C)CC3)cc21`, the outcome is reported as “inactive”.
For `CCCOc1ccc(-c2c(C(=O)N/N=C/c3cccs3)nnn2-c2nonc2N)cc1`, the outcome was “inactive”.
For `COc1ccc2[nH]c(C(=O)NCCCn3ccnc3)cc2c1`, the outcome was “inactive”.
With `Cc1ccc(-c2nc(Nc3ccc(N4CCOCC4)cc3)c3ccccc3n2)cc1` the outcome was “inactive”.
`CC(C)C(=O)Nc1cccc(NC(=S)NC(=O)C(c2ccccc2)c2ccccc2)c1` was tested, and the outcome was “inactive”.
In the case of `COc1ccc(Cc2nc3ccc(C(=O)N4CCCC4)cc3o2)cc1`, the outcome is reported as “inactive”.
`Nc1c(C(=O)NCc2ccccc2)sc2nc(N3CCOCC3)c3c(c12)CCCC3` was tested, and the outcome was “inactive”.
With `COc1c2ccoc2nc2c(OC)cccc12` the outcome was “inactive”.
In the case of `CCOC(=O)c1c(NC(=O)COc2ccccc2F)sc2c1CC(C)(C)NC2(C)C`, the outcome is reported as “inactive”.
`Cn1c(CCNS(=O)(=O)c2ccccc2)nnc1SCc1cccnc1` was tested, and the outcome was “inactive”.
In the case of `CCCCN(CC)CCNC(=O)c1cc2c(-c3ccc(Cl)cc3)nn(C)c2s1`, the outcome is reported as “inactive”.
With `CC(C)C[C@H](NC(=O)c1nc[nH]c1C(=O)N1CCNCC1)C(=O)OCc1ccccc1` the outcome was “inactive”.
With `COC(C/C=C/C(=O)[C@H](C)OCc1ccccc1)OC` the outcome was “inactive”.
`COc1ccc(S(=O)(=O)NCC2CCCO2)cc1NC(=O)c1ccccc1F` (centres undefined) was tested, and the outcome was “inactive”.
In the case of `c1cnn(Cc2cnc(N3CCOCC3)s2)c1`, the outcome is reported as “inactive”.
With `O=c1c(-c2ccccc2)c(O)c2ccccc2n1-c1ccccc1` the outcome was “inactive”.
With `CCN(CC)CCN(C(=O)c1cc2ccccc2cc1OC)c1nc2ccc(F)cc2s1` the outcome was “inactive”.
`COc1ccc(OC)c(/C=N/NC(=O)Cn2ccnc2C)c1` was tested, and the outcome was “inactive”.
`c1ccc(-n2nnnc2SCc2cn3cccnc3n2)cc1` was tested, and the outcome was “inactive”.
With `C=CCn1c(SCc2ccc(C#N)cc2)nnc1-c1ccc(C)cc1` the outcome was “inactive”.
For `COc1cc(-c2nc3ccccn3c2/N=C/c2cc(OC)c(OC)c(OC)c2)ccc1O`, the outcome was “inactive”.
For `CCSCCOC(=O)C1=C(C)NC(=O)NC1c1ccccc1` (centres undefined), the outcome was “inactive”.
For `COc1ccccc1/C=C/C=N/NC(=O)CN1CCN(S(=O)(=O)c2ccc(C)cc2)CC1`, the outcome was “inactive”.
With `Cc1ccccc1NS(=O)(=O)c1ccc(C(=O)NCC(c2ccccc2)N(C)C)cc1` (centres undefined) the outcome was “inactive”.
For `c1ccn2cc(-c3ccc4c(c3)OCCO4)nc2c1`, the outcome was “inactive”.
For `CCOc1ccc(-c2c(C(=O)N/N=C/c3cccs3)nnn2-c2nonc2N)cc1`, the outcome was “inactive”.
`Cc1cc(C)cc(N2CC(O)=C(c3nc4ccccc4c(=O)[nH]3)C2=N)c1` was tested, and the outcome was “inactive”.
For `Cc1cc(N2CCN(C(c3ccccc3)c3ccccc3)CC2)n2ncnc2n1`, the outcome was “inactive”.
With `COc1ccc(OC)c(/C=N/c2c(-c3ccc(O)c(OC)c3)nc3ccccn23)c1` the outcome was “inactive”.
In the case of `COc1ccc(C2CC(c3ccc4ccccc4c3)=NN2C(=O)CNC2CCCCC2)cc1` (centres undefined), the outcome is reported as “inactive”.
With `COc1ccc(C2c3c(ncn(CCN4CCOCC4)c3=N)Oc3ccc4ccccc4c32)cc1` (centres undefined) the outcome was “inactive”.
`Nc1nonc1-n1nnc(C(=O)N/N=C/c2cccc(Cl)c2)c1CSc1ccc(Cl)cc1` was tested, and the outcome was “inactive”.
In the case of `COc1ccc(C2Nc3ccccc3C(=O)N2Cc2ccccc2)cc1COc1ccccn1` (centres undefined), the outcome is reported as “inactive”.
In the case of `CC(=O)NC(Cc1c[nH]c2ccccc12)C(=O)O` (centres undefined), the outcome is reported as “inactive”.
In the case of `COc1cc(C(=O)OCC(=O)Nc2ccc(SC(F)F)cc2)cc(OC)c1OC`, the outcome is reported as “inactive”.
`COc1ccccc1-n1c(-c2ccccc2)c[nH]c1=S` was tested, and the outcome was “inactive”.
`Cc1cc(C)n2nc(CC(=O)NNC(=O)c3ccc(N(C)C)cc3)nc2n1` was tested, and the outcome was “inactive”.
With `O=C(NCCc1cccnc1)c1cc(COc2ccc(F)cc2Cl)on1` the outcome was “inactive”.
